What all share (conditions): mRNA level, 48 h; actives raise or lower the signal
Read-out in assay [1]: Tumor necrosis factor receptor superfamily member 6 (Homo sapiens) (UniProt P25445)
Nature of the assay: LTEA_HepaRG_FAS: Life Technologies and Expression Analysis (LTEA) Assay for Fas cell surface death receptor (FAS) using HepaRG (AID 2283447). The method, boiled down: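 Differentiated HepaRG cells in serum-free induction medium were exposed 48 h to 8 half-log concentrations up to 100 uM in 0.5% DMSO, in duplicate. FAS mRNA was measured by qRT-PCR normalised to ACTB, GAPDH and POLR2A; bidirectional fit versus DMSO.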

Read-out in assay [2]: Fatty acid synthase (Homo sapiens) (UniProt P49327)
Nature of the assay: LTEA_HepaRG_FASN: Life Technologies and Expression Analysis (LTEA) Assay for Fatty Acid Synthase (FASN) using HepaRG (AID 2283448). The method, boiled down:
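HepaRG, 48 h exposure, 8-pt half-log series top 100 uM, 0.5% DMSO vehicle, duplicates. Readout: FASN transcript by Fluidigm qRT-PCR; housekeeping-normalized; bidirectional curve fit vs DMSO baseline.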

Read-out in assay [3]: Cyclin Dependent Kinase Inhibitor 1A (CDKN1A), CDKN1A (gene 1026)
Nature of the assay: LTEA_HepaRG_CDKN1A: Life Technologies and Expression Analysis (LTEA) Assay for Cyclin Dependent Kinase Inhibitor 1A (CDKN1A) using HepaRG (AID 2283450). A digest of the protocol: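 Differentiated human HepaRG cells, pre-cultured 48 h, were exposed in duplicate for 48 h in serum-free induction medium to eight half-log concentrations up to 100 uM (0.5% DMSO). CDKN1A mRNA was measured by qRT-PCR, normalized to ACTB/GAPDH/POLR2A, bidirectionally fitted versus DMSO.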

Read-out in assay [4]: Cyclin D1 (CCND1), CCND1 (gene 595)
Nature of the assay: LTEA_HepaRG_CCND1: Life Technologies and Expression Analysis (LTEA) Assay for Cyclin D1 (CCND1) using HepaRG (AID 2283451).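 For AC50: TaqMan qRT-PCR transcript level normalised to ACTB GAPDH and POLR2A housekeeping genes.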 A digest of the protocol: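 Differentiated human HepaRG cells in serum-free induction medium were exposed 48 h to eight half-log concentrations up to 100 uM in 0.5% DMSO; mRNA quantified by TaqMan qRT-PCR, normalized to ACTB, GAPDH, POLR2A, fitted bidirectionally versus DMSO.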

Read-out in assay [5]: catalase (CAT), CAT (gene 847)
Briefly: LTEA_HepaRG_CAT: Life Technologies and Expression Analysis (LTEA) Assay for catalase (CAT) using HepaRG (AID 2283452).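 For AC50: TaqMan qRT-PCR signal normalized to ACTB GAPDH and POLR2A housekeeping genes.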 A digest of the protocol: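 HepaRG cells in serum-free induction medium, 0.5% DMSO vehicle, exposed 48 h in duplicate over 8 half-log concentrations from 100 uM. CAT mRNA measured by qRT-PCR, normalized to ACTB, GAPDH, POLR2A; bidirectional fit versus DMSO.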

Read-out in assay [6]: flavin-containing dimethylaniline monooxygenases 3 (FMO3), FMO3 (gene 2328)
Nature of the assay: LTEA_HepaRG_FMO3: Life Technologies and Expression Analysis (LTEA) Assay for flavin-containing dimethylaniline monooxygenases 3 (FMO3) using HepaRG (AID 2283453).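 For AC50: FMO3 transcript by TaqMan qRT-PCR normalized to ACTB GAPDH and POLR2A.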 A digest of the protocol:
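Eight-point concentration-response in serum-free HepaRG cultures (top 100 uM, 0.5% DMSO, 48 h). Read-out: FMO3 mRNA level normalized to three endogenous control genes, fitted bidirectionally versus vehicle.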

Read-out in assay [7]: Cytochrome P450 (CYP1A1), CYP1A1 (gene 1543)
Nature of the assay: LTEA_HepaRG_CYP1A1: Life Technologies and Expression Analysis (LTEA) Assay for Cytochrome P450 (CYP1A1) using HepaRG (AID 2283454). A digest of the protocol:
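Differentiated HepaRG cells in serum-free induction medium were exposed in duplicate for 48 h to eight half-log concentrations up to 100 uM in 0.5% DMSO. CYP1A1 mRNA was quantified by TaqMan qRT-PCR, normalized to ACTB, GAPDH and POLR2A.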

Read-out in assay [8]: Cyclin D2 (CCND2), CCND2 (gene 894)
Briefly: LTEA_HepaRG_CCND2: Life Technologies and Expression Analysis (LTEA) Assay for Cyclin D2 (CCND2) using HepaRG (AID 2283449).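 Note: CCND2 transcript measured by TaqMan qRT-PCR and normalised to three housekeeping genes.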 The method, boiled down: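 HepaRG, 48 h dosing, 8-pt half-log curve from 100 uM, 0.5% DMSO; duplicate wells. Readout: CCND2 transcript by microfluidic qRT-PCR, housekeeping-normalised; bidirectional fit vs DMSO baseline.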

Drawing on PubChem BioAssay (EPA / NIEHS), this text covers outcome and AC50 for 17 molecules.

The structures appear in SMILES notation. The source made the active and inactive calls. Rule for the calls: active = hit-call score of the fitted dose curve at least 0.9, where 1 is the maximum; inactive = score below 0.9.

Fatty acid synthase (Homo sapiens), sequence (P49327 whole entry, looked up): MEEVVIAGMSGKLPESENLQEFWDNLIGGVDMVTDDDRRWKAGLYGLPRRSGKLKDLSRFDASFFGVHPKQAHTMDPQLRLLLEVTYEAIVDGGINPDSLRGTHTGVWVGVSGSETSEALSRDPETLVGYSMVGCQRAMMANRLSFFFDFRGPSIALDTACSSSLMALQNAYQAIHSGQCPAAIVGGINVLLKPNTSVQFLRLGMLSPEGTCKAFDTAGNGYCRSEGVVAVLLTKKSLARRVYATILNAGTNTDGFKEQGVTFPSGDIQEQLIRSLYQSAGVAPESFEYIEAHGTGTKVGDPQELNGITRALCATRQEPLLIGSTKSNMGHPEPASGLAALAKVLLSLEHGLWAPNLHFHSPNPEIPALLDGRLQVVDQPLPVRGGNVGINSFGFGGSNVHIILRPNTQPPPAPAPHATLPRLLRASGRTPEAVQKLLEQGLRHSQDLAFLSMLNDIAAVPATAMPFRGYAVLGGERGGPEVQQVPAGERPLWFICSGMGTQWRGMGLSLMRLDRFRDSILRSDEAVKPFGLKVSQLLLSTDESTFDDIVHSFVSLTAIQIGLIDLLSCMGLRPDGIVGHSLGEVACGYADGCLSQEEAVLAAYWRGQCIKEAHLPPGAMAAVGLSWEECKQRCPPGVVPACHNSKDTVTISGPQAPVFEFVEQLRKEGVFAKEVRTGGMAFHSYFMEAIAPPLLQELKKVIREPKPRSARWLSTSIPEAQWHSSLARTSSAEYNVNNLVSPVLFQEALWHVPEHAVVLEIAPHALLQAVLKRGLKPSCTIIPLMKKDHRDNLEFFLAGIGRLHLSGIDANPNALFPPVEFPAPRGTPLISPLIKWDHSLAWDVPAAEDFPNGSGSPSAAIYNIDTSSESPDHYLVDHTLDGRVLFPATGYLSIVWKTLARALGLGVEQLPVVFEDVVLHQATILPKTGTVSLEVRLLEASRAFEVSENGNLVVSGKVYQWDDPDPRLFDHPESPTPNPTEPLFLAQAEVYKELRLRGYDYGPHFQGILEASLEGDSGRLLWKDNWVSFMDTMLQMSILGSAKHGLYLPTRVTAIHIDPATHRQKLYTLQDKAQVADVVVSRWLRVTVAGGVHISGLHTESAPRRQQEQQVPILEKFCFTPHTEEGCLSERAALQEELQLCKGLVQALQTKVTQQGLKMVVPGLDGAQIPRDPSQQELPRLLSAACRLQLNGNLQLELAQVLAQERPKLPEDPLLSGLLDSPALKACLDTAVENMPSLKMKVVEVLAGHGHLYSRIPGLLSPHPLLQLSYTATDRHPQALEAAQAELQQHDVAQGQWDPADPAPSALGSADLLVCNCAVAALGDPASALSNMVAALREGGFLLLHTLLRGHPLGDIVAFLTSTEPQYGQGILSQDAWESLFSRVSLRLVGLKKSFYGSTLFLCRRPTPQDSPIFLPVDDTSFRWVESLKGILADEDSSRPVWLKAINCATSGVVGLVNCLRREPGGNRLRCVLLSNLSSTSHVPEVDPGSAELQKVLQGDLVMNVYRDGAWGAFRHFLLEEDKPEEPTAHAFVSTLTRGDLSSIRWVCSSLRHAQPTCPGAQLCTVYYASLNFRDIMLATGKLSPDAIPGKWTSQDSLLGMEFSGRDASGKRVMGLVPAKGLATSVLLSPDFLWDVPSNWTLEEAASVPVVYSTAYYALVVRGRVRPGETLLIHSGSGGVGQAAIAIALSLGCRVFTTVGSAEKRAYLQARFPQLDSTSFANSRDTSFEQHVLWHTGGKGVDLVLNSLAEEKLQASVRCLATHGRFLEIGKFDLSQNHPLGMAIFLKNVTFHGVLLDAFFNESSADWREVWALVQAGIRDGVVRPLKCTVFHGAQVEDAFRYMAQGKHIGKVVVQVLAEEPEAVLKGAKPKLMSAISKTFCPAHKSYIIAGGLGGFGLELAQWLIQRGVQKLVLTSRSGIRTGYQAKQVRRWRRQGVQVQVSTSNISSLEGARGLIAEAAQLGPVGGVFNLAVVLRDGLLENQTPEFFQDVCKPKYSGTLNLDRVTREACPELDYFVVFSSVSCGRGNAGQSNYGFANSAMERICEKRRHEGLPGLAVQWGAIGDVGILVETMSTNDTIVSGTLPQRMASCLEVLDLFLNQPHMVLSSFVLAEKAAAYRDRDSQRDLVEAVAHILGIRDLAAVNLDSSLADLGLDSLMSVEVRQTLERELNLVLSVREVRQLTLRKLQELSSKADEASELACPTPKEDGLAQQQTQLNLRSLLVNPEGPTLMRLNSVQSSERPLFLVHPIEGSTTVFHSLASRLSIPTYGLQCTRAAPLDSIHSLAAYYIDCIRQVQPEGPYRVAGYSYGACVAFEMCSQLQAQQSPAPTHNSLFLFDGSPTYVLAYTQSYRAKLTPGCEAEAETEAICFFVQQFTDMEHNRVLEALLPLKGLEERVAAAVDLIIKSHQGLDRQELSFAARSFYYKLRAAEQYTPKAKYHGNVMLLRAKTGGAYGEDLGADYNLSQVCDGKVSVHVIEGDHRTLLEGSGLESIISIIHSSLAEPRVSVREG

With `C=CC(=O)NCNC(=O)C=C`, the molecule was classed as inactive in assay [1], in assay [2], in assay [3], in assay [4], in assay [5] and in assay [6]. Also, in assay [7], the concentration at half-maximal activity (AC50) is 25 µM (active).

As for `COS(=O)(=O)OC`, the molecule was called inactive in assay [1], in assay [2], in assay [8], in assay [4], in assay [5] and in assay [6]. Besides, the AC50 in assay [7] is 25.5 µM (active).

With `CC(C)C(=O)OCC(C)(C)C(OC(=O)C(C)C)C(C)C` (stereo not given), the molecule was called inactive in assay [1], in assay [2], in assay [3], in assay [5], in assay [6] and in assay [7].

As for `C=CC(N)=O`, the outcome in assay [1], in assay [2], in assay [8], in assay [5], in assay [6] and in assay [7] was inactive.

Take `O=C(O)C(F)(F)C(F)(F)C(F)(F)C(F)(F)C(F)(F)C(F)(F)C(F)(F)C(F)(F)F`: the concentration at half-maximal activity (AC50) in assay [1] was 69.2 µM (active); in assay [2], 94.2 µM (active); in assay [3], 79.9 µM (active); in assay [5], 85 µM (active); in assay [6] it was 79.7 µM (active). The result in assay [7] was inactive.

As for `O=S(=O)(O)C(F)(F)C(F)(F)C(F)(F)C(F)(F)F`, the molecule was classed as inactive in assay [1], in assay [2], in assay [8], in assay [4], in assay [5] and in assay [6]. The outcome in assay [7] was inactive.

On to `O=C(NC(=O)c1cc(F)c(F)cc1Cl)Nc1cc(F)ccc1N1CCC(C(=O)O)CC1`, for which the outcome in assay [1], in assay [2], in assay [8], in assay [5] and in assay [6] was inactive. In assay [7], the AC50 is 25 µM (active).

For `O=C(O)C(F)(F)C(F)(F)C(F)(F)C(F)(F)C(F)(F)F`, the result in assay [1], in assay [2], in assay [8] and in assay [5] was inactive. In addition, the results for the AC50 in assay [6] and in assay [7] were 2.34 µM (active) and 50 µM (active), respectively.

For the molecule `CCCCCCCCCC[N+](C)(C)CCCCCCCCCC`, the molecule was classed as inactive in assay [1], in assay [8] and in assay [5]. For the same molecule, the AC50 in assay [2] is 42.7 µM (active); in assay [4], 50 µM (active); in assay [6] it was 79.4 µM (active); in assay [7], 22.9 µM (active).

As to `CCOC(=O)C(O)(c1ccc(Cl)cc1)c1ccc(Cl)cc1`, the outcome in assay [1], in assay [2], in assay [8], in assay [5] and in assay [6] was inactive. Further, the AC50 in assay [7] was 47.1 µM (active).

As to `Oc1ccc(C(c2ccc(O)cc2)(C(F)(F)F)C(F)(F)F)cc1`, the molecule was classed as inactive in assay [1]. For the same molecule, the AC50 in assay [2] is 90.7 µM (active); in assay [8], 0.147 µM (active); in assay [5], 89.2 µM (active); in assay [6], 78.3 µM (active); in assay [7], 50 µM (active).

Consider `c1ccc(-c2ccccc2)cc1`, for which the outcome in assay [2], in assay [8], in assay [5], in assay [6] and in assay [7] was inactive.

On to `Cc1cccc([N+](=O)[O-])c1`, for which the molecule was classed as inactive in assay [2], in assay [8], in assay [5] and in assay [6]. The AC50 in assay [7] was 50 µM (active).

In the case of `O=NN(c1ccccc1)c1ccccc1`, the molecule was classed as inactive in assay [1], in assay [2], in assay [8], in assay [5] and in assay [6]. In addition, the AC50 in assay [7] is 25.9 µM (active).

Regarding `Cc1ccccc1O`, the molecule was classed as inactive in assay [1], in assay [2], in assay [8], in assay [4], in assay [5] and in assay [6]. Besides, the call in assay [7] was inactive.

With `Oc1c(Cl)c(Cl)c(Cl)c(Cl)c1Cl`, the AC50 in assay [1] is 6.31 µM (active); in assay [2], 1.87 µM (active); in assay [5], 2.73 µM (active); in assay [6], 4.5 µM (active); in assay [7] it was 7.23 µM (active). In addition, the call in assay [8] was inactive.

For the molecule `CO/C=C(/C(=O)OC)c1ccccc1COc1cccc(C(F)(F)F)n1`, the AC50 in assay [1] was 9.8 µM (active); in assay [2] it was 9 µM (active); in assay [4] it was 50 µM (active); in assay [5], 6.81 µM (active); in assay [6], 20.9 µM (active); in assay [7] it was 8.52 µM (active).
